# Values joined by “and” are separate entries in the source; they are usually repeats but may differ in a detail not shown here. Equal entries are not always repeated. Inconclusive results are not listed. A call without a number means that no potency is given here. A number with no mark means an inactive call. Active and inactive are the calls of the source. The call rests on the fitted dose curve; in most records, active means well fitted curve in the direction sought with a large enough effect; inconclusive means small, poorly fitted or top-dose-only effect, or another doubt; inactive means no such curve, though single readings can be large; an effect the other way counts as inactive or inconclusive. Peptide text beside a SMILES is read from it.
# Key:
# [1] = target: Cellular tumor antigen p53 (Homo sapiens) (UniProt P04637); test: Primary qHTS for small molecule compounds that upregulate eGFP-tagged delta133p53alpha (in N-terminal) cells. (AID 2060322); conditions: NCI-H358 eGFP-delta133p53alpha fluorescence, 24 h; activation: hits give high values; further: nearly all actives have a fitted effect of over 75% in size; further: potency means the concentration at half of the fitted maximal effect;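 on activation: cells pre-induced with doxycycline then dosed without doxycycline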
# Summary of the method: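 NCI-H358 cells pre-induced 24 h with 10 ng/ml doxycycline for eGFP-delta133p53alpha, plated dox-free and exposed 24 h at 37C to titrated compounds. Fixed, Hoechst-stained; gated GFP peak intensity by laser scanning cytometry, normalized to DMSO (0%) and 57.5 uM 5-azacytidine (100%).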
# [2] = target: Aldehyde dehydrogenase, mitochondrial (Homo sapiens) (UniProt P05091); test: qHTS for Inhibitors of the Aldehyde Dehydrogenase Family (ALDH2) Primary screen (AID 2061308); conditions: ALDH2 enzyme inhibition qHTS, 1536-well; series mostly up to 56 µM; further: nearly all actives have a fitted effect of over 55% in size
# [3] = target: Retinaldehyde dehydrogenase 3 (Homo sapiens) (UniProt P47895); test: qHTS for Inhibitors of the Aldehyde Dehydrogenase Family (ALDH1A3) Primary screen (AID 2061315); conditions: ALDH inhibition qHTS; series mostly up to 56 µM
# Chain of Cellular tumor antigen p53 (Homo sapiens) (P04637 whole entry, looked up): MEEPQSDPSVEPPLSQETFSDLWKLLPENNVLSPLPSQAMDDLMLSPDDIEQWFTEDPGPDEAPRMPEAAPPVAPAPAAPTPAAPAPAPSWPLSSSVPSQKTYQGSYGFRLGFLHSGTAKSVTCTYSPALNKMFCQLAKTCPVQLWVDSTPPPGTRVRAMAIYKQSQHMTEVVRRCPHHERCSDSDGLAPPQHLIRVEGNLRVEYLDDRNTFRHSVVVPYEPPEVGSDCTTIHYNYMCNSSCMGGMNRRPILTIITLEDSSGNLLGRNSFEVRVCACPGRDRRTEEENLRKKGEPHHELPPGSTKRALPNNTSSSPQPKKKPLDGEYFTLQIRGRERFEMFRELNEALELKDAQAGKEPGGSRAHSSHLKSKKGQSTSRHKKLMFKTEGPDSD
Compound,activation [1],Potency [2],Potency [3],Potency [1],"activity change, negative = inhibition [2]","activity change, negative = inhibition [3]"
C[C@@H]1O[C@@H](O[C@@H]2CO[C@@H](O[C@H]3CC[C@@]4(C)C(CC[C@]5(C)C4CC=C4[C@@H]6CC(C)(C)CC[C@]6(C(=O)O[C@@H]6O[C@H](CO)[C@@H](O)[C@H](O)[C@H]6O)CC[C@]45C)[C@]3(C)CO)[C@H](O)[C@H]2O[C@@H]2O[C@H](CO)[C@@H](O)[C@H](O)[C@H]2O)[C@H](O)[C@H](O)[C@H]1O (some centres not stated),-16.1%,inactive,inactive,–,–,–
CCN1C(=O)c2ccccc2C1Nc1ccc(OCCN2CCCCC2)cc1 (configuration not stated),-18.4%,inactive,inactive,–,–,–
CC(C)=CC[C@H]1O[C@]2(O)C([C@H]3CCC4[C@@]5(C)CC[C@H](O[C@@H]6O[C@H](CO)[C@H](O)[C@H](O[C@@H]7O[C@H](CO)[C@@H](O)[C@H](O)[C@H]7O)[C@H]6O[C@@H]6O[C@@H](C)[C@H](O)[C@@H](O)[C@H]6O)C(C)(C)C5CC[C@@]4(C)[C@]3(C)[C@H]2O)[C@@]1(C)O (some centres not stated),17.6%,inactive,inactive,–,–,–
O=C(Nc1ccc(N2C(=O)[C@@H]3[C@H](C2=O)[C@@H]2C=C[C@H]3C2)c(Cl)c1)c1ccccn1,-11.7%,inactive,inactive,–,–,–
C=CC1(C)C=C2CCC3C(C)(C)C(O[C@@H]4O[C@@H](CO)[C@H](O)[C@H]4O)CCC3(C)C2CC1O[C@@H]1O[C@H](C)[C@H](O)[C@H](O)[C@H]1O (some centres not stated),0.763%,inactive,inactive,–,–,–
CC(=O)N1CCN(C(=O)Cc2ccc(Nc3ncc(F)c(Nc4ccc(C(=O)Nc5ccccc5Cl)cc4)n3)cc2)CC1,–,inactive,inactive,13.5 µM (active),–,–
COC1=CC(=O)CC(C)C12Oc1cc(OC)cc(O)c1C2=O (configuration not stated),16.8%,inactive,inactive,–,–,–
Cc1cccc(S(=O)(=O)N2CCC[C@@H]2CCN2CCC(C)CC2)c1,0%,inactive,inactive,–,–,–
CC(C)C(C)C(O)C1CC23CC(=O)C4(O)C(=C2CCC3C1C)C=CC1(O)CC(O)CCC14C (configuration not stated),15.3%,inactive,inactive,–,–,–
CCN(CC)c1ccc2c(O)c(C=Nc3ccc(CC(=O)O)c(-c4c5c(nc6ccccc46)CCC(C(=O)NN)C5)c3)c(=O)oc2c1 (configuration not stated),–,inactive,inactive,5.36 µM (active),–,–
COc1c2c(c(CO)c3c1C(=O)OC3)OC1(C)CCC3(O)C(C)(C)OC(=O)CCC3(C)C1C2 (configuration not stated),-16%,inactive,inactive,–,–,–
CC1=C2CC(=O)C(C)CC/C=C(\C)CC2OC1=O (configuration not stated),8.93%,inactive,inactive,–,–,–
COc1ccccc1CC(C(=O)O)N(C)C(=O)c1ccccc1 (configuration not stated),-8.04%,inactive,inactive,–,–,–
CNC(=O)[C@H]1O[C@@H](n2cnc3c(NCc4ccc(N)c(I)c4)ncnc32)[C@H](O)[C@@H]1O,4.33%,–,–,–,0.813% [at 11.2 µM],4.83% [at 11.2 µM]
C=CC(C)(O)CO[C@@H]1O[C@H](CO)[C@@H](O)[C@H](O)[C@H]1O (some centres not stated),-16%,inactive,inactive,–,–,–
CC(C)C(C#N)O[C@@H]1O[C@H](CO[C@@H]2OC[C@](O)(CO)[C@H]2O)[C@@H](O)[C@H](O)[C@H]1O (some centres not stated),6.87%,inactive,inactive,–,–,–
COc1ccc2c(c1)C(=O)N(CCc1ccc(S(=O)(=O)NC(=O)NC3CCCCC3)cc1)C(=O)C2(C)C,-11.7% and 6.33%,inactive,inactive,–,–,–
C/C=C(/C)C(=O)O[C@H]1C[C@]2(C)O[C@@H]2[C@@H](OC(C)=O)[C@@]2(C)CC[C@@](O)(C(C)C)[C@H]12,-19.1%,inactive,inactive,–,–,–
CC(C)(O)[C@@H]1CC[C@]2(CO)[C@@H](O)CC[C@](C)(O)[C@H]2[C@@H]1O[C@@H]1O[C@H](CO)[C@@H](O)[C@H](O)[C@H]1O,1.53%,inactive,inactive,–,–,–
CCC1OC(=O)C(C)CC(C)C(=O)/C(C)=C/C(C)C(=O)/C=C/C1(C)O (configuration not stated),3.05%,inactive,inactive,–,–,–
CC1(C)CC[C@]2(C(=O)O[C@@H]3O[C@H](CO)[C@@H](O)[C@H](O)[C@H]3O)CC[C@]3(C)C(=CCC4[C@@]5(C)CC[C@H](O[C@@H]6O[C@H](C(=O)O)[C@@H](O[C@@H]7O[C@H](CO)[C@@H](O)[C@H](O)[C@H]7O)[C@H](O)[C@H]6O)C(C)(C)C5CC[C@]43C)C2C1 (some centres not stated),-26.7%,inactive,inactive,–,–,–
CC(=O)OC/C(=C/C(=O)O)CC[C@@H]1C(C)=CC(=O)[C@@H]2C(C)(C)CCC[C@@]12C,-23.7%,inactive,inactive,–,–,–
C=CC(=O)N1CCCC(n2nc(-c3ccc(Oc4ccccc4)cc3)c3c(N)ncnc32)C1 (configuration not stated),18.8%,inactive,inactive,–,–,–
CC1CC(=O)C2=C(C1)C1OC1C1(O)C2C(=O)c2cccc(O)c2C1O (configuration not stated),4.58%,inactive,inactive,–,–,–
C[C@@H]1CCO[C@H]2Cn3cc(C(=O)NCc4ccc(F)cc4F)c(=O)c(O)c3C(=O)N12,32.3%,inactive,inactive,–,–,–

Compound,activation [1],Potency [2],Potency [3],Potency [1],"activity change, negative = inhibition [2]","activity change, negative = inhibition [3]"
C=C1CC[C@H]2[C@@H](/C=C(\C)C(=O)[C@@]3(OC(C)=O)C[C@H](C)[C@H](OC(C)=O)[C@@H]3[C@H]1OC(C)=O)C2(C)C,-20.6%,inactive,inactive,–,–,–
CC(C)=CCc1ccc(Oc2c(O)cc(C)cc2CO)c(C(=O)O)c1O,3.82%,inactive,inactive,–,–,–
NC(=O)c1csc(C2OC(CO)C(O)C2O)n1 (configuration not stated),-7%,inactive,inactive,–,–,–
NCCCC[C@H](NC(=O)[C@@H]1Cc2ccccc2CN1C(=O)CCC(=O)c1ccccc1)C(=O)NCC(c1ccccc1)c1ccccc1,-6.33%,inactive,inactive,–,–,–
COC(=O)[C@@H](O)[C@H]1[C@@]2(C)CC3(O)[C@@H](C(=O)[C@H]2O)[C@]24O[C@]25CC(=O)O[C@@H](c2ccoc2)[C@]5(C)CCC4[C@]13C (some centres not stated),-13%,inactive,inactive,–,–,–
C[C@@H](O)[C@H](N)C(=O)N1CCC[C@H]1C(=O)N1CCC[C@H]1C(=O)N[C@H](C(N)=O)[C@@H](C)O (H-TPPT-NH2),1%,–,–,–,5.09% [at 11.2 µM],-29.1% [at 11.2 µM]
C[C@H](N)C(=O)N[C@@H](Cc1ccc(O)cc1)C(=O)N1CCC[C@H]1C(=O)NCC(=O)N[C@@H](CCCCN)C(=O)N[C@@H](Cc1ccccc1)C(N)=O,-5.67%,–,–,–,4.44% [at 11.2 µM],-9.63% [at 11.2 µM]
CC(C)NC[C@H](O)COc1ccc(CCOCC2CC2)cc1,1.67%,inactive,inactive,–,–,–
Cn1c(=O)n(-c2ccc(C(C)(C)C#N)cc2)c2c3cc(C#Cc4cccnc4)ccc3ncc21,26.8%,inactive,inactive,–,–,–
COc1ccc(C2=CC(=O)OC2Cc2ccc(O)cc2)c(O)c1 (configuration not stated),-20.6%,inactive,inactive,–,–,–
CC[C@H]1OC(=O)[C@H](C)C(=O)[C@H](C)[C@@H](OC2O[C@H](C)C[C@H](N(C)C)[C@H]2O)[C@@H](C)C[C@@H](C)C(=O)/C=C/[C@]1(C)O (some centres not stated),-4.58%,inactive,inactive,–,–,–
C/C=C(\C)C1C(C)=CC2CCC(OS(=O)(=O)O)C(C)C2C1/C=C/C=C/C(=O)O (configuration not stated),0.893%,inactive,inactive,–,–,–
O=C(O)c1cc(O[C@@H]2O[C@H](CO)[C@@H](O)[C@H](O)[C@H]2O)ccc1O,-3.05%,inactive,inactive,–,–,–
C/C(=C\CO)CC/C=C(\C)C(=O)O[C@H]1[C@H](OC2OC=C(C(=O)O)C3CCC(C)(O)C23)O[C@H](CO)[C@@H](O)[C@@H]1O (some centres not stated),-22.3%,inactive,inactive,–,–,–
CC(C)(O)C1CC=C(C(=O)OC[C@H]2O[C@@H](OC(=O)C3=CCC(C(C)(C)O)CC3)[C@H](O)[C@@H](O)[C@@H]2O)CC1 (some centres not stated),-8.4%,inactive,inactive,–,–,–
COc1ccc(F)cc1-c1cc(NC(=O)[C@@H]2CCCNC2)ncc1Cl,–,inactive,inactive,0.269 µM (active),–,–
C=C[C@H]1[C@H](O[C@@H]2O[C@H](CO)[C@@H](O)[C@H](O)[C@H]2O)OC=C(C(=O)OC)[C@H]1C/C=C(/C=O)[C@@H]1C(C(=O)OC)=CO[C@@H](O[C@@H]2O[C@H](CO)[C@@H](O)[C@H](O)[C@H]2O)[C@@H]1C=C,-22.1%,inactive,inactive,–,–,–
COC(=O)C1=CO[C@@H](O)C2C(CO)=CCC12 (some centres not stated),23%,inactive,inactive,–,–,–
CC(=O)OC/C=C(\C)C(CC1C(C)=C(OC(C)=O)C(=O)C2C(C)(C)C(O)CCC12C)OC(C)=O (configuration not stated),-2.68%,inactive,inactive,–,–,–
CC(=O)/C=C/[C@H]1[C@](C)(O)[C@@H](O)[C@H](OC(C)=O)C2C(C)(C)CCC[C@@]21C (some centres not stated),-2.68%,inactive,inactive,–,–,–
C=CC(C)(C)c1[nH]c2cc3c(cc2c1CC1NC(=O)C2=CCCN2C1=O)C=CC(C)(C)O3 (configuration not stated),-10.7%,inactive,inactive,–,–,–
COc1cc(O)cc(C)c1C(=O)O[C@H]1[C@@H](OC(C)=O)[C@H](n2ccc(=O)[nH]c2=O)O[C@@H]1CO,-32.8%,inactive,inactive,–,–,–
C/C(=C/CO)CC[C@@H]1[C@@](C)(O)CCC2C(C)(C)CCC[C@]21C (some centres not stated),-7.14%,inactive,inactive,–,–,–
CC1=C2C3OC(=O)C(C)C3(O)CCC2(C)CCC1O (configuration not stated),-10.7%,inactive,inactive,–,–,–
